aSyn UTR act: Activators via SNCA 5'UTR binding, MLPCN; 300,000 compounds, 7.1% hits; activity score, % (tested at 7.5 µM), hits read low; alpha-synuclein 5'UTR reporter, activators screen; in the data active = activity score below about -60%
Of the large screens only hits and unclear results are named; the others gave an inactive call. These entries were drawn from the full list.

CCCC(=O)c1ccc(N2CCCC2)c(F)c1	aSyn UTR act -139
COc1ccc(S(=O)(=O)N2CCN(C(=O)c3ccc([N+](=O)[O-])o3)CC2)cc1	aSyn UTR act -78
O=C1C(Cl)=C(N2CCOCC2)C(=O)N1CCc1ccccc1	aSyn UTR act -212
N#C/C(=C\c1ccc(OCC(N)=O)cc1)c1ccccc1	aSyn UTR act -154
Cc1ccc(S(=O)(=O)C2(C(=O)Nc3ccc(C(C)C)cc3)CC2)cc1	aSyn UTR act -77
CC(C)(C)S(=O)(=O)c1cnc2c(-c3ccsc3)cnn2c1N	aSyn UTR act -74
COC(=O)c1ccc(NC(=O)c2cccc(C)c2)cc1	aSyn UTR act -65
CCOc1nc(C)ccc1-c1noc(-c2ccco2)n1	aSyn UTR act -79.0
CC(=O)c1ccc(OCc2cc(C(=O)N(C)C3CCOC3)no2)cc1 (stereo not given)	aSyn UTR act -130
O=C(Nc1ccc(Cl)cc1)c1ccc2ncsc2c1	aSyn UTR act -227
N#C/C(=C/c1ccc(N2CCOCC2)o1)C(=O)Nc1ccccc1	aSyn UTR act -152.5
C/C(=N\Nc1cccc([N+](=O)[O-])c1)c1cc(F)ccc1O	aSyn UTR act -131
c1ccc2nc(-c3ccc(-n4ccnc4)cc3)ccc2c1	aSyn UTR act -224
Fc1ccccc1CSc1nnnn1-c1ccc2c(c1)OCO2	aSyn UTR act -65.2
Cc1ccc2cc(CN(CC3CCCO3)C(=S)Nc3ccccc3)c(=O)[nH]c2c1C (stereo not given)	none
Cc1cc(C(=O)Nc2ccc3c(c2)OCCO3)co1	aSyn UTR act -112.9
COC(=O)c1ccccc1NC(=O)CSc1nnc(-c2ccc(C)cc2)o1	aSyn UTR act -130
CCOc1ccccc1NC(=O)c1oc2ccccc2c1NC(=O)C1CCCO1 (stereo not given)	aSyn UTR act -63.1
CC(C)(C)c1ccc(-c2nc(C#N)c(NCc3ccncc3)o2)cc1	aSyn UTR act -107
COc1ccc(C(=O)/C=C/C(=O)N(CC(=O)NCCC(C)C)Cc2cccs2)c(O)c1	none
CC(C)c1cc(C(=O)Nc2cccnc2)no1	aSyn UTR act -85
O=C(Nc1ccccc1)c1cnc[nH]1	aSyn UTR act -68
CS(=O)(=O)N1CCc2cc(C(=O)Nc3ccccc3Cl)ccc21	aSyn UTR act -95.6
Cc1ccc(-c2nnc(-c3ccccc3)o2)cc1Br	aSyn UTR act -149
Fc1ccc(N2CCN(c3cnc4ccccc4n3)CC2)cc1	aSyn UTR act -251
Cc1ccc(NC(=O)CNC(C)c2ccccc2)cc1 (stereo not given)	aSyn UTR act -73
CSc1nc(-c2ccc(Cl)cc2)nn1S(=O)(=O)c1ccc(Cl)cc1	aSyn UTR act -73.7
O=C(Nc1nnc(SCc2ccccc2)s1)c1cccs1	aSyn UTR act -66.7
Cc1cccc(C(=O)Nc2sc(-c3ccccc3)cc2C(=O)O)c1	aSyn UTR act -180
Cc1cccc(NC(=O)c2ccc(Cl)c(S(=O)(=O)N3CCCCC3)c2)n1	aSyn UTR act -79
O=C(c1ccc2c(Cl)c3c(nc2c1)CCCC3)N1CCC(N2CCCCC2)CC1	aSyn UTR act -89
CCOC(=O)N1CCN(c2ccc(C(=O)c3ccccc3)cc2F)CC1	aSyn UTR act -99
O=C(Cn1cc(C(F)(F)F)cc(Cl)c1=O)NCc1ccccc1	aSyn UTR act -113
CNS(=O)(=O)c1cccc(C(=O)Nc2cccc(Cl)c2)c1	aSyn UTR act -111
COc1cc(/C=C(\C#N)c2nc3c(s2)CCCC3)ccc1O	aSyn UTR act -158
O=C1NC(=Nc2ccccc2)S/C1=C\c1cccs1	aSyn UTR act -92
COc1cccc(C(=O)Nc2ccc(Cl)c(C(F)(F)F)c2)c1	aSyn UTR act -108
COc1cccc(C(=O)NC(=S)Nc2ccc(N(C)C)cc2)c1	aSyn UTR act -185
CC(=O)c1cc2c(=O)c3cc(C)ccc3oc2nc1C	aSyn UTR act -184.0
CCCc1sc(N/N=C/c2ccccn2)nc1-c1ccc(Br)cc1	none
COC(=O)c1ccccc1NC(=O)c1ccc(-c2ccc(Br)cc2)o1	aSyn UTR act -106
Cc1cc(NC(=O)c2noc3c2CCCCC3)nn1Cc1ccc(Cl)cc1	aSyn UTR act -71
Cc1cc(C)c2nc3sc(C(=O)N4CCOCC4)c(N)c3cc2c1	none
COc1ccc(OC)c(Nc2c3c(nc4ccccc24)CCC3)c1	none
N#C/C(=C/c1ccc(N2CCCCCC2)o1)c1cccc(F)c1	aSyn UTR act -286.4
O=C(N/N=C\c1c(O)ccc2ccccc12)c1ccc(O)cc1	none
CC1CCN(C(=S)NCCc2ccccc2)CC1	aSyn UTR act -138.0
O=C(Nc1ccc([N+](=O)[O-])cc1)c1ccc(Cn2cc([N+](=O)[O-])cn2)cc1	none
CCOC(=O)c1c(C)[nH]c(C=Nc2ccc(OC)cc2)c1O	aSyn UTR act -96
CNS(=O)(=O)c1ccc(NC(=O)c2cc(-c3ccncc3)nc3ccc(Cl)cc23)cc1	aSyn UTR act -98
O=C1c2ccc3c4c(ccc(c24)C(=O)N1CCCCO)C(=O)N(CCCCO)C3=O	none
COC1=C(Nc2ccc(O)cc2)C(=O)c2ccccc2C1=O	aSyn UTR act -110
CCCN=Cc1sc2ccc(OCC)cc2c1O	aSyn UTR act -126
Cn1cc(Cl)c(C(=O)N/N=C/c2ccc3c4c(cccc24)CC3)n1	aSyn UTR act -126.4
COc1ccc(N=C2S/C(=C\c3ccc(Cl)c([N+](=O)[O-])c3)C(=O)N2CCN(C)C)cc1	none
COc1ccccc1NC1=C(Cl)C(=O)N(c2ccccc2)C1=O	aSyn UTR act -70
O=C(N/N=C/c1ccc(Br)o1)c1ccc2c(c1)OCCO2	aSyn UTR act -123
Fc1c(F)c(F)c(N/N=C/c2c[nH]c3ccccc23)c(F)c1F	aSyn UTR act -103.1
O=[N+]([O-])c1cccc(-c2nnc(-c3ccccc3)o2)c1	none
Cc1cc(C(=O)N/N=C/c2c[nH]c3ccccc23)cs1	aSyn UTR act -74
O=C(c1ccc(Br)o1)N1CCc2ccccc21	aSyn UTR act -154
COc1cc(CNCCc2ccc(S(N)(=O)=O)cc2)ccc1OCc1ccc(Cl)cc1	aSyn UTR act -64.2
CC(C)c1ccc(-c2cc(C(=O)N3N=C(C(F)F)CC3(O)C(F)F)c3ccccc3n2)cc1 (stereo not given)	aSyn UTR act -166
COc1cccc2cc(C(=O)c3ccccc3)oc12	aSyn UTR act -132
C=CCn1c(=NC(=O)c2ccco2)sc2cc(C(=O)OC)ccc21	aSyn UTR act -77
Fc1ccc(Nc2nc3ccccc3s2)cc1	aSyn UTR act -207
COc1ccc(-c2nn(-c3ccccc3)cc2/C=N/NS(=O)(=O)c2ccccc2)cc1	aSyn UTR act -62
CCOC(=O)c1csc(NC(=O)c2cc(=O)c3ccccc3o2)n1	aSyn UTR act -68.5
N#Cc1c(N)n(C2CCCCC2)c2nc3ccccc3nc12	none
O=C(Nc1cc(-c2ccccc2)[nH]n1)c1ccccc1F	aSyn UTR act -207.2
O=[N+]([O-])c1cccc(-c2nnc(-c3ccc4c(c3)OCO4)o2)c1	aSyn UTR act -78
COc1ccccc1NC(=O)Cn1c(CN2CCCCC2)nc2ccccc2c1=O	aSyn UTR act -63
O=C(Cc1ccccc1)Nc1ccc(N2CCOCC2)cc1	aSyn UTR act -72.9
COc1ccc(O)c(/C=C(\C#N)C(=O)Nc2cccnc2)c1	aSyn UTR act -80
Cn1cccc1C(=O)NNC(=O)c1ccccc1Br	aSyn UTR act -97
O=C(Nc1ccc(N2CCOCC2)c(Cl)c1)c1ccc(Cl)cc1	aSyn UTR act -126.4
Cc1ccc(C(=O)NCCCc2ccccc2)c(Cl)c1	aSyn UTR act -100.2
Cc1cc(C(=O)COC(=O)c2ccc3c(c2)OCO3)c(C)n1CC1CCCO1 (stereo not given)	aSyn UTR act -68.3
COc1cccc(NC(=O)C2COc3ccccc3O2)c1 (stereo not given)	aSyn UTR act -200.9
